Measurements reported in PubChem BioAssay (NCI).
This is part of a sample that, as a whole, favours compounds with a hit. Of some 83,000 tested, about 20% had one in any assay.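 Cells were grown in 96-well plates and exposed to the test compound at a single concentration for 48 hours; results are reported as percent growth, with values below 10 considered active.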 Values without a mark were called inactive. The source made the active and inactive calls.

System: MDA-MB-468 breast
Assay: NCI-60 one-dose screen, 48 h (100 = growth as untreated, 0 = no growth, -100 = all killed)
Conditions: 10 µM unless noted

Row | SMILES | growth
1 | C#Cc1ccc(-n2c(/C=C/c3ccc(Cl)c(F)c3)nc3ncccc3c2=O)cc1 | -74.5% (active)
2 | CC(C)(C)c1cc(C=O)cc(C(C)(C)C)c1O | 94.9%
3 | CC(=O)N1N=C(c2ccc(C(F)(F)F)c(F)c2)CC1c1[nH]c(C)c(C(=O)NCC(F)(F)F)c1C (centres undefined) | 78.5%
4 | C=C1C(=O)O[C@H]2[C@H]1CC/C(CNC(=O)/C=C/c1cc(OC)c(OC)c(OC)c1)=C\CC[C@@]1(C)O[C@@H]21 | -57.6% (active)
